The nature of assay [1]: BET inhibitor-based combinations targeting novel dependencies in MECOM-rearranged (r) AML: SET-2 cell line (AID 2202231).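 For viability: plate controls were DMSO treated cells for no effect and wells without cells for full effect.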 Note: nearly all actives have a fitted effect of over 35% in size. Conditions: SET-2 AML cells viability, CellTiter-Glo luminescence, 48 h; viability: hits give low values, concentration not given here. In outline: (§1)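 Readout: CellTiter-Glo luminescence. Exposure: 48 h, 11 concentrations, 500 cells/well. Metric: AUC and within-line Z-AUC after DMSO/empty-well normalization.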
A general note: In ATP-based viability assays light output follows the ATP content of the culture.

Assay [2] is described as follows: BET inhibitor-based combinations targeting novel dependencies in MECOM-rearranged (r) AML: OCI-AML3 cell line (AID 2202232). Note: nearly all actives have a fitted effect of over 35% in size. The following applies: Potency: OCI-AML3 viability. The gist of the method:
as §1

The nature of assay [3]: BET inhibitor-based combinations targeting novel dependencies in MECOM-rearranged (r) AML: MV-4-11 cell line (AID 2202233). Note: nearly all actives have a fitted effect of over 45% in size. In outline:
(§2)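 Seeding density was 500 cells/well, and drug exposure lasted 48 hr under standard culture conditions. Read-out used CellTiter-Glo reagent with a 15 min room-temperature incubation before luminescence measurement; AUC and Z-AUC summarize the normalized responses.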

Assay [4] in a line: BET inhibitor-based combinations targeting novel dependencies in MECOM-rearranged (r) AML: AML-191 cell line (AID 2202236; note: nearly all actives have a fitted effect of over 35% in size). The gist of the method: as §1
Assay [5] is described as follows: BET inhibitor-based combinations targeting novel dependencies in MECOM-rearranged (r) AML: AML-194 cell line (AID 2202237; note: nearly all actives have a fitted effect of over 40% in size). In outline:
as §1

Assay [6] is described as follows: BET inhibitor-based combinations targeting novel dependencies in MECOM-rearranged (r) AML: UCSD-AML1 cell line (AID 2202235). Note: nearly all actives have a fitted effect of over 40% in size. In outline: as §2
The nature of assay [7]: BET inhibitor-based combinations targeting novel dependencies in MECOM-rearranged (r) AML: HNT-34 cell line (AID 2202234). Note: nearly all actives have a fitted effect of over 35% in size. The gist of the method:
as §2

Inconclusive results are not listed. Values without a mark were called inactive. Activity calls are given as the source filed them. Calls come from the whole dose curve; as a rule, active = well fitted curve in the direction sought with a large enough effect; inconclusive = small, poorly fitted or top-dose-only effect, or another doubt; inactive = no such curve, though single readings can be large; an effect the other way counts as inactive or inconclusive.
Potency is the fitted concentration of half-maximal effect.

Take `C=CC(=O)N1CC[C@@H](Oc2nc(Nc3ccc(N4CCC(N5CCN(C)CC5)CC4)cc3)c(C(N)=O)nc2CC)C1`: the Potency is 10.2 µM (active) in assay [1]; 4.56 µM (active) in assay [2]; 0.102 µM (active) in assay [3]; 4.07 µM (active) in assay [4]; 6.45 µM (active) in assay [5].
Take `CN1C/C=C/CCOc2cccc(c2)-c2ccnc(n2)Nc2cccc(c2)C1`: the Potency was 0.118 µM (active) in assay [1], 0.468 µM (active) in assay [2], 0.148 µM (active) in assay [6] and 0.296 µM (active) in assay [4].
Take `C#Cc1cccc(Nc2ncnc3cc4c(cc23)OCCOCCOCCO4)c1`: in assay [1], the viability was 93.5%. The Potency result in assay [2] and in assay [5] was “inactive” each time. For the same compound, the Potency in assay [7] is 18.6 µM (active).
In the case of `Cc1ccc(C2=Nc3ccc(Cl)cc3OC2)cc1`, the Potency is 8.33 µM (active) in assay [1] and 10.5 µM (active) in assay [2]. Besides, the Potency entry in assay [6], in assay [4] and in assay [5] was “inactive” in each case.
Consider `c1ccc(-c2nn3c(c2-c2ccnc4cc(OCCN5CCOCC5)ccc24)CCC3)nc1`, for which the viability in assay [1] was 81.4%. Also, in assay [2], the Potency entry is “inactive”. The Potency is 20.9 µM (active) in assay [6] and 18.6 µM (active) in assay [4].
With `CN1C(=O)[C@@H](NC(=O)c2cc(Cc3ccccc3)on2)COc2ccccc21`, in assay [1], the viability was 73.2%. Besides, the Potency result in assay [2], in assay [6] and in assay [4] was “inactive” throughout.
For `CC(=O)Nc1cc(Oc2ccc3c(nc(Nc4ccc(F)cc4F)n3C)c2C)ccn1`, the Potency in assay [1] was 0.209 µM (active); in assay [2], 0.934 µM (active); in assay [6], 0.235 µM (active).
Regarding `CC1(C)SCCN(S(=O)(=O)c2ccc(OCC#CCO)cc2)[C@H]1C(=O)NO`, in assay [1], the viability is 96.5%. Further, the Potency result in assay [2] and in assay [4] was “inactive” in each case.
Regarding `Cc1cc(C)c2c(c1)[C@@H](N(Cc1cc(C(F)(F)F)cc(C(F)(F)F)c1)c1nnn(C)n1)CCCN2CC1CCC(C(=O)O)CC1` (stereo partly drawn), in assay [1], the viability is 101%. Further, the Potency was 8.33 µM (active) in assay [2] and 18.6 µM (active) in assay [7]. The Potency entry in assay [6] and in assay [5] was “inactive” throughout.
Take `Cc1cc(C)c(S(=O)(=O)N(CCc2cccc(Br)c2)Cc2ccc(-c3cccc(S(C)(=O)=O)c3)cc2)c(C)c1`: in assay [1], the viability is 117%. Also, the Potency result in assay [2], in assay [6], in assay [4] and in assay [5] was “inactive” each time.
Turning to `C[C@@H](C(=O)Nc1ccc(Cl)cc1)C1CCC(c2ccnc3ccc(F)cc23)CC1` (stereo partly drawn), the Potency in assay [1] was 16.6 µM (active). In addition, the Potency entry in assay [2], in assay [6] and in assay [5] was “inactive” throughout.
`NC(=O)c1cc(F)cc2c1C(=O)N(C1CCN(C3CCC(F)(F)CC3)CC1)C2`: in assay [1], the viability is 106%. The Potency result in assay [2], in assay [6], in assay [4] and in assay [5] was “inactive” throughout.
Consider `Cc1oc(=O)oc1CN1CCN(c2cc3c(cc2F)c(=O)c(C(=O)O)c2n3C(C)S2)CC1` (stereo not drawn), for which the viability in assay [1] is 116%. For the same compound, the Potency entry in assay [2], in assay [7], in assay [6] and in assay [5] was “inactive” each time.
Take `Nc1ccc(F)cc1NC(=O)c1ccc(CNC(=O)/C=C/c2cccnc2)cc1`: the Potency in assay [1] was 13.2 µM (active); in assay [2], 4.17 µM (active); in assay [7], 4.17 µM (active); in assay [4], 16.6 µM (active); in assay [5], 14.8 µM (active).
For `OCCn1cc(-c2ccc3c(c2)CC/C3=N\O)c(-c2ccncc2)n1`, the viability in assay [1] was 102%. Also, the Potency in assay [2] was 2.35 µM (active). Further, in assay [6], the Potency entry is “inactive”.
In the case of `COc1cc(OC)cc(N2CCN(C(=O)Nc3nc4cc(F)ccc4nc3OC)CC2)c1`, the Potency in assay [1] was 1.32 µM (active); in assay [2], 1.05 µM (active); in assay [7], 0.833 µM (active); in assay [4] it was 0.934 µM (active); in assay [5], 1.05 µM (active).
Turning to `CNC(=O)CCc1cc(-c2ccc(-c3ccc(C(F)(F)F)cc3)cc2)n(-c2ccc(N3CCNCC3)cc2)n1`, the Potency in assay [1] was 7.42 µM (active); in assay [2] it was 5.9 µM (active); in assay [7], 8.33 µM (active); in assay [4] it was 5.9 µM (active); in assay [5], 7.42 µM (active).
`O=C(O)CC(C(=O)O)n1c(O)c(C2=c3cc(Br)ccc3=NC2=O)sc1=S` (stereo not drawn): the viability in assay [1] was 100%. Besides, the Potency result in assay [2], in assay [6] and in assay [4] was “inactive” each time.
Turning to `CC[C@H]1OC(=O)[C@H](C)C(=O)[C@H](C)[C@@H](O[C@H]2O[C@H](C)C[C@H](N(C)C)[C@H]2O)[C@](C)(OC)C[C@@H](C)C(=O)[C@H](C)[C@H]2N(CCCCn3cnc(-c4cccnc4)c3)C(=O)O[C@]12C`, the viability in assay [1] was 101%. The Potency result in assay [2], in assay [6], in assay [4] and in assay [5] was “inactive” throughout.
For `C=CC(=O)Nc1cccc(Oc2nc(Nc3ccc(N4CCN(C)CC4)c(F)c3)nc3[nH]ccc23)c1`, the Potency in assay [1] is 14.8 µM (active); in assay [2] it was 8.33 µM (active); in assay [6], 4.68 µM (active); in assay [4] it was 5.9 µM (active); in assay [5], 6.61 µM (active).
As to `C=CCN1C[C@H](C(=O)N(CCCN(C)C)C(=O)NCC)CC2c3cccc4[nH]cc(c34)C[C@H]21` (stereo partly drawn), the viability in assay [1] is 115%. For the same compound, the Potency in assay [2] was 10.5 µM (active). Besides, the Potency result in assay [7], in assay [6], in assay [4] and in assay [5] was “inactive” throughout.
On to `C[C@@H]1CC(=O)Nc2cccc(-c3ccc4c(c3)c(-c3cnn(C)c3)nn4C)c2N1`, for which the Potency in assay [1] was 6.61 µM (active); in assay [2], 6.61 µM (active); in assay [6], 2.63 µM (active); in assay [5], 6.61 µM (active).

The term viability denotes a read-out of living cells in per cent, often relative to untreated cells.

The record behind these values is PubChem BioAssay (NCATS).
